# PubChem BioAssay AID652283 (National Center for Advancing Translational Sciences (NCATS), 2013)
# Inconclusive results are not listed. A number with no mark means an inactive call. Activity calls are given as the source filed them. Calls follow the shape of the dose curve; as a rule, active = well fitted inhibition curve with a large enough effect; inconclusive = small, poorly fitted or top-dose-only effect; inactive = no such curve, though single readings can be large or run the other way.
# Test: qHTS Assay for Lipid Storage Modulators: COS7 Assay against Probe and Analogs
# Conditions: COS7 lipid droplet area, BODIPY imaging, 18 h; cells loaded with 400 µM oleic acid
# Excerpt: Storing lipids as a reservoir for energy or the anabolism of elementary metabolites is a common feature of probably all cells and is conserved from bacteria to humans. The universal cellular lipid storage organelle is the so-called lipid storage droplet (LD). Although ubiquitous, LDs share a simple structure composed of a hydrophobic core that harbors the storage lipids, which is shielded by a droplet-specific phospholipid monolayer to which proteins are attached. The current model of LD biogenesis involves an incorporation of the lipid core into the membrane leaflets of the endoplasmic reticulum (ER) followed by a subsequent budding-like maturation of a LD, which ultimately pinches off. Once released, LD volume can increase by localized lipogenesis or fusion of existing droplets. Storage lipids are re-mobilized enzymatically by lipase activity. Lipase regulation in the adipocyte is heavily studied and involves multiple components including catecholamine signaling, the LD-associated proteins Perilipin and comparative gene identification-58 (CGI-58) and at least two lipases named hormone sensitive lipase (HSL) and adipocyte triglyceride lipase (ATGL). LD regulation outside of the adipocyte is poorly understood and only few components are known. However, there is an urgent need to learn more about ectopic fat depots as mislocalized storage of lipids, for example in the liver or muscle, is an eminent health problem associated with insulin resistance or the metabolic syndrome. We developed a laser-scanning cytometer assay to enable 1,536-well screening and combined the results of the small molecules screen with an RNAi database based on lipid storage. In this assay we tested analogs of the probe against a mammalian cell line (COS7), to see if these small molecules could disrupt lipid storage. NIH Molecular Libraries Probe Production Centers Network [MLPCN] NIH Chemical Genomics Center [NCGC] MLPCN Grant: MH085686 Assay Submitter (PI): Mathias Beller, Max-Planck-Institut fur Biophysikalische Chemie
# COS7 cells were obtained from ATCC (CRL-1651), 5500 cells/well were dispensed into Corning 96 well imaging plate (catalog # 3340), and cultured in 100 uL of 1:1 DMEM medium (PAA) contain 10% fetal bovine serum (FBS) for 24 hours at 37 degrees C, 95% humidity, and 5% CO2. The medium was exchanged for compound treatment. Compound treatment occurred in 150 microL serum reduced medium (5% FBS) and 0.2% DMSO in presence of 400 microM oleic acid for 17-18 h. Cells were then fixed (3.7 % formaldehyde in PBS, 5 min), permeabilized (0.1% Triton X100, 5 min) and washed three times with PBS. Lipid droplets (1:2000 BODIPY 493/503) and nuclei (1:1000 Hoechst 33342) were stained for 1h. Imaging was performed in a Zeiss Axiovert automatic microscope. Number of lipid droplet accumulated in […] cells were analyzed using visual examination of the microscopic images and additional quantification by image segmentation using Cell Profiler.
SMILES,max response [%],Potency
O=C(O)CCc1ccc(NCc2cccc(Oc3ccccc3)c2)cc1,-0.35,
CCOc1ccc(CCNC(=O)c2cc3sccc3n2CC=C(C)C)cc1OCC,,2.35 µM (active)
CCOC(=O)C1CCN(C(=O)C(C)(C)NC(=O)Nc2ccccc2Cl)CC1,,13.2 µM (active)
CCOc1ccc(CCNC(=O)c2cc3sccc3n2Cc2ccncc2)cc1OCC,,2.96 µM (active)
COc1cccc(-n2ncc3c2CCCC3NC(=O)c2ccccn2)c1 (stereo not given),,5.9 µM (active)
CCOc1ccc(CCNC(=O)C2=C(C)OCCO2)cc1OCC,10.4,
COc1ccc(-n2ncc3c2CCCC3NC(=O)c2ccccn2)cc1 (stereo not given),,4.69 µM (active)
CC(C)(C)OC(=O)NC1CCCc2c1cnn2-c1ccc(F)cc1F (stereo not given),3.11,
CCOc1ccc(CCNC(=O)c2cc3sccc3[nH]2)cc1OCC,-4.32,
CC(C)(C)OC(=O)NCCOCCOCCOc1ccc(-n2ncc3c2CCCC3NC(=O)c2ccccn2)cc1 (stereo not given),,18.7 µM (active)
O=C(c1cc2sccc2n1Cc1ccccc1)N(CCc1ccc(O)c(O)c1)Cc1ccccc1,10.7,
CC1(C)CCC(c2ccc(Cl)cc2)=C(CN2CCN(c3ccc(C(=O)NS(=O)(=O)c4ccc(N[C@H](CCN5CCOCC5)CSc5ccccc5)c(S(=O)(=O)C(F)(F)F)c4)cc3)CC2)C1,,3.72 µM (active)
CCN(CC)C(=O)C1CCN(C(=O)C(C)(C)NC(=O)Nc2ccccc2Cl)CC1,-9.22,
CCOc1cc(F)c(CCNC(=O)c2cc3sccc3n2Cc2ccccc2)cc1OCC,-106,
CCOC(=O)C1CCN(C(=O)C(C)(C)NC(=O)Nc2ccc(Cl)cc2Cl)CC1,,6.62 µM (active)
CCOc1cc2c(cc1OCC)CN(C(=O)c1cc3sccc3n1Cc1ccccc1)CC2,,3.32 µM (active)
CCOc1ccc(CCNC(=O)c2cc3sccc3n2C)cc1OCC,,8.33 µM (active)
CCOC(=O)C1CCN(C(=O)C(C)(C)NC(=O)Nc2cccc(-c3csc(C)n3)c2)CC1,3.3,
CCOc1ccc(CCNC(=O)c2cccs2)cc1OCC,-20.6,
CCOc1ccc(CCNC(=O)c2ccc3[nH]ccc3c2)cc1OCC,20.9,

SMILES,max response [%],Potency
O=C(NC1CCCc2c1cnn2-c1ccc(F)cc1F)C1CCCCC1 (stereo not given),3.71,
CCOc1ccc(CCNC(=O)c2ccc3ccccc3n2)cc1OCC,-25,
CCOc1ccc(CCNC(=O)c2cnon2)cc1OCC,8.92,
CCn1c(C(=O)NCc2ccc(OC)c(OC)c2)cc2sccc21,0.0567,
CCOC(=O)C1CCN(C(=O)C(C)(C)NC(=O)Nc2ccc(N)cc2)CC1,-5.67,
CCOc1ccc(CCNC(=O)c2cc3sccc3n2C(C)C)cc1OCC,,1.18 µM (active)
CCOc1ccc(C(C)CNC(=O)c2cc3sccc3n2Cc2ccccc2)cc1OCC (stereo not given),,11.8 µM (active)
O=C(CCCCCCC(=O)Nc1ccccc1)NO,-18.2,
CCOc1ccc(CCNC(=O)C2(c3ccccc3)CC2)cc1OCC,2.24,
CCOC(=O)C1CCN(C(=O)C2(NC(=O)Nc3ccccc3Cl)CCCCC2)CC1,-103,
O=C(NC1CCCc2c1cnn2-c1ccc(F)cc1F)C1CCCCN1 (stereo not given),-10.9,
O=C(Cc1ccccc1)NC1CCCc2c1cnn2-c1ccc(F)cc1F (stereo not given),1.55,
CCOc1ccc(CCNC(=O)c2cccc(C(=O)c3ccccc3)c2)cc1OCC,,14.8 µM (active)
CN(C)Cc1ccc(-c2nc3cccc4c3n2CCNC4=O)cc1,3.13,
CC(C)(C)OC(=O)NCCOCCOCCOc1cccc(-n2ncc3c2CCCC3NC(=O)c2ccccn2)c1 (stereo not given),,14.8 µM (active)
Cc1cc(SCc2sc(-c3ccc(C(F)(F)F)cc3)nc2C)ccc1OCC(=O)O,14.2,
CCOc1ccc(CCNC(=O)c2cc3sccc3n2CCN2CCOCC2)cc1OCC,,2.96 µM (active)
CCOc1ccc(CCNC(C)=O)cc1OCC,-6.62,
CC(C)Oc1ccc(CCNC(=O)c2cc3sccc3n2Cc2ccccc2)cc1OC(C)C,,1.66 µM (active)
CCOc1ccc(CCNC(=O)c2cc3sccc3n2Cc2ccccn2)cc1OCC,,1.48 µM (active)
